Here are results for 16 compounds from PubChem BioAssay (NCI).

Test systems include T-47D breast; BT-549 breast; MDA-MB-435 melanoma; SW-620 colon; MCF7 breast; HCT-116 colon; HCC-2998 colon; KM12 colon.
Common to all, as to test: NCI-60 one-dose screen, 48 h (100 = growth as untreated, 0 = no growth, -100 = all killed)
Holding throughout (conditions): 10 µM unless noted

This is part of a sample that, as a whole, favours compounds with a hit. Of some 83,000 tested, about 20% had one in any assay.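 Treatment: one concentration, 48 hours, 96-well format. Scoring: percent growth, with anything below 10 considered active.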 A number with no mark means an inactive call. The source made the active and inactive calls.

As for `Cn1ccnc1C(=O)/C=C/c1ccc(C(=O)Nc2c(F)c(F)c(F)c(F)c2F)cc1`, the growth was 9.11% (active) in the assay with T-47D breast; 22.4% in the assay on BT-549 breast; 48.7% in the assay with MDA-MB-435 melanoma; -14.3% (active) in the assay on SW-620 colon; 13% in the assay on MCF7 breast; -21.5% (active) in the assay on HCT-116 colon. The growth with HCC-2998 colon was -4.74% (active); with KM12 colon, -58.7% (active).
In the case of `COc1cccc(-c2cc(-c3ccc(Nc4nc(Nc5ccc(Cl)cc5)nc(Nc5ccc(Cl)cc5)n4)cc3)nc(N)c2C#N)c1`, the growth was -30.3% (active) in the assay on T-47D breast; -30.1% (active) with BT-549 breast; -5.12% (active) in the assay with MDA-MB-435 melanoma; -39.7% (active) in the assay on SW-620 colon; 28.5% in the assay with MCF7 breast; 6.35% (active) in the assay on HCT-116 colon. Further, the growth in the assay with HCC-2998 colon is -29.9% (active); in the assay on KM12 colon it was 46.7%.
With `CC(C)CCc1nc2ccc(NCc3ccc(OCCN4CCC(C)CC4)cc3)cc2[nH]1`, the growth with T-47D breast is 97%; in the assay with BT-549 breast, 77.1%; with MDA-MB-435 melanoma it was 89.2%; in the assay with SW-620 colon, 89.3%; in the assay with MCF7 breast, 62.3%; with HCT-116 colon, 65.1%. Also, the values for the growth with HCC-2998 colon and in the assay on KM12 colon were 42.7% and 87.6%, respectively.
Take `O=C1/C(=C/c2ccc(Br)cc2)COc2ccc(O)cc21`: the growth in the assay with T-47D breast is 80.6%; in the assay with BT-549 breast, 79.2%; with MDA-MB-435 melanoma, 75.6%; with SW-620 colon, 1.35% (active); with MCF7 breast, 9.07% (active); in the assay on HCT-116 colon, 16.9%. The growth with HCC-2998 colon was 89.8%; in the assay on KM12 colon, 26.8%.
For `O=c1cc(-c2nccc3c2[nH]c2ccccc23)c2cc(Cl)ccc2o1`, the growth in the assay with T-47D breast was 59.4%; in the assay with BT-549 breast it was 36.1%; with MDA-MB-435 melanoma, 1.21% (active); in the assay on SW-620 colon it was 34.3%; in the assay with MCF7 breast, 27.2%; in the assay on HCT-116 colon, 8.73% (active). Moreover, the values for the growth in the assay on HCC-2998 colon and with KM12 colon were 74.2% and 29%, respectively.
In the case of `NS(=O)(=O)Oc1cccc(-c2nc3sccn3c2-c2ccccc2)c1`, the growth with T-47D breast is 36.2%; with BT-549 breast, 54%; with MDA-MB-435 melanoma, 3.29% (active); in the assay on SW-620 colon, 35.5%; in the assay on MCF7 breast, 26.1%; in the assay with HCT-116 colon, 23.5%. The growth in the assay with HCC-2998 colon was 87.4%; in the assay on KM12 colon, 48.4%.
`COc1cc2c(cc1OC)CC[N+](CCC[N+](C)(C)C)=C2`: the growth in the assay with T-47D breast was 103%; in the assay on BT-549 breast, 92.8%; with MDA-MB-435 melanoma it was 103%; with SW-620 colon, 113%; in the assay on MCF7 breast, 95.1%; in the assay on HCT-116 colon, 95.2%. Besides, the growth was 89.5% in the assay on HCC-2998 colon and 103% with KM12 colon.
`COc1c(O[C@@H]2OC(CO)[C@H](O)[C@H](O)C2O)cc2oc3cc(O)c(CC=C(C)C)c(O)c3c(=O)c2c1CC=C(C)C` (stereo partly drawn): the growth is 70.8% in the assay on T-47D breast; 102% with BT-549 breast; 94.3% with MDA-MB-435 melanoma; 104% in the assay with SW-620 colon; 92.8% with MCF7 breast; 88.8% in the assay with HCT-116 colon. The results for the growth in the assay with HCC-2998 colon and with KM12 colon were 95.9% and 106%, respectively.
In the case of `COC(=O)[C@H](C)NC(=O)c1ccc(NC(=O)c2[nH]c(C)c(Cl)c2Cl)c(OCCN)c1`, the growth is 99.6% in the assay with T-47D breast; 97% with BT-549 breast; 104% with MDA-MB-435 melanoma; 102% in the assay on SW-620 colon; 81.5% with MCF7 breast; 106% with HCT-116 colon. Moreover, the figures for the growth in the assay with HCC-2998 colon and with KM12 colon were 95.4% and 92.5%, respectively.
With `COc1ccc(-c2cc(-c3ccc(N(C)C)cc3)nc(NC(=O)c3cccnc3)n2)cc1`, the growth is 85.6% with T-47D breast; 119% with BT-549 breast; 103% in the assay with MDA-MB-435 melanoma; 101% with SW-620 colon; 81.9% in the assay on MCF7 breast; 102% with HCT-116 colon. The growth in the assay on HCC-2998 colon was 120%; in the assay with KM12 colon it was 98.3%.
Regarding `CCc1ccc(Cc2cnc(NC(=O)c3cc(C)oc3C)s2)cc1`, the growth was 34.4% in the assay on T-47D breast; 44.8% in the assay on BT-549 breast; -21.5% (active) in the assay on MDA-MB-435 melanoma; 18.3% with SW-620 colon; 16.5% with MCF7 breast; 20.4% with HCT-116 colon. Moreover, the growth with HCC-2998 colon is 58.3%; in the assay on KM12 colon it was 22%.
As for `Cn1ccnc1C(=O)/C=C/c1ccc(CC(=O)Nc2cc(F)c(F)c(F)c2)cc1`, the growth in the assay on T-47D breast was 29.2%; in the assay with BT-549 breast, 16.3%; in the assay with MDA-MB-435 melanoma, 19.2%; with SW-620 colon, 9% (active); with MCF7 breast, 10.7%; with HCT-116 colon, 5.93% (active). Moreover, the values for the growth in the assay on HCC-2998 colon and with KM12 colon were 4.93% (active) and 9.05% (active), respectively.
Turning to `Nc1c(C(=O)c2ccc(Cl)cc2)sc(Nc2ccccc2)c1-c1nc2ccccc2s1`, the growth with T-47D breast is 11.8%; in the assay with BT-549 breast, 55.2%; in the assay with MDA-MB-435 melanoma it was 16.7%; with SW-620 colon it was 39.3%; with MCF7 breast, 43.9%; in the assay with HCT-116 colon it was 13.9%. In addition, the results for the growth with HCC-2998 colon and in the assay on KM12 colon were 67.5% and 16.1%, respectively.
Turning to `CC(C)(C)n1cc(-c2ccnc(NCCNS(=O)(=O)c3ccc(Br)cc3)c2)c(-c2cccc(O)c2)n1`, the growth in the assay with T-47D breast was 8.09% (active); in the assay on BT-549 breast, 30.8%; in the assay with MDA-MB-435 melanoma it was 28.1%; in the assay on SW-620 colon it was 5.53% (active); in the assay with MCF7 breast, 8.18% (active); in the assay with HCT-116 colon, 19.7%. For the same compound, the growth in the assay with HCC-2998 colon was -17.5% (active); with KM12 colon, 17.3%.
Regarding `Oc1ccc(C2OCCO2)c2cccnc12`, the growth was 26.2% in the assay on T-47D breast; 64.2% in the assay with BT-549 breast; 49.4% with MDA-MB-435 melanoma; 22.3% with SW-620 colon; 7.84% (active) in the assay with MCF7 breast; 8.85% (active) with HCT-116 colon. The growth in the assay with HCC-2998 colon was 96.6%; in the assay on KM12 colon, 72.4%.
`Cc1ccc(Nc2cc(N)nc(N)n2)cc1`: the growth with T-47D breast is 98.9%; with BT-549 breast, 113%; in the assay on MDA-MB-435 melanoma, 106%; in the assay with SW-620 colon, 102%; in the assay with MCF7 breast it was 86.5%; in the assay with HCT-116 colon, 104%. Also, the figures for the growth with HCC-2998 colon and in the assay with KM12 colon were 96% and 95.5%, respectively.
